From PubChem
Lassa entry inh: blocks Lassa virus binding to or entry into cells; Potency, µM (series often up to 37.9 µM), hits mostly inhibitors; AID 540256; Lassa virus pseudotype entry inhibition, cell reporter; 1.2% of 300,000 active; calls by dose curve; tested in HEK293 cells; further: nearly all actives have a fitted effect of over 50% in size
MARV entry inh: Marburg virus entry inhibition; Potency, µM (doses to about 37.8 µM), actives largely listed as inhibitors; Marburg virus pseudotyped entry inhibition, cell reporter; 1.8% of 300,000 active; AID 540276; calls by dose curve; tested in HEK293 cells
CHX counter: counter-screen for Shiga toxin inhibitors: cycloheximide protein synthesis inhibition. 12% of 300,000 active. cell reporter, cycloheximide protein synthesis inhibition counterscreen. max response, %; in the data active means max response mostly above about 13%, no sharp cut-off; inactive means mostly below about 14%; further: read at 38.3 µM for the half of the compounds with a filed dose
FMDV antiviral: blocks foot and mouth disease virus; FMDV antiviral cell-based qHTS; Potency, µM (series often up to 57.9 µM), hits mostly inhibitors; 1.2% of 410,000 active; AID 1159524; calls by dose curve; tested in HEK293T cells; further: read-out not given here; nearly all actives have a fitted effect of over 45% in size
Shiga toxin inh: blocks Shiga toxin action in Vero cells. 9.2% of 290,000 active. inhibition, % at 38.7 µM. Vero cells, Shiga toxin protein synthesis inhibition reporter; in the data active means inhibition mostly above about 28%, no sharp cut-off; inactive means mostly below about 43%
HCV inh: HCV inhibition. Huh7.5.1 HCVcc-Cre infection, luciferase reporter, 44 h. 3.4% of 340,000 active. Potency, µM (top dose mostly 41.8 µM), most hits filed as inhibitors. AID 651820; active means well fitted inhibition curve with a large enough effect; inconclusive means small, poorly fitted or top-dose-only effect, or another doubt; inactive means no such curve, though single readings can be large or run the other way
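Whole-lifecycle infectious HCVcc-Cre system; cells 1,000/well, compound then virus (~0.5 moi) added 4 h after plating, 44 h culture. Luciferase read 15 sec following 15 min substrate incubation, room temp.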
Each line names hits and unclear results; the compound was inactive in the other large screens. This is a sample that favours compounds with a hit; in the whole collection about 13% have one here.

CCCCNC(=S)NC(=O)c1ccc(Cl)cc1Cl	CHX counter 32, HCV inh inconclusive
COC1=C(Nc2ccc(OC)cc2)C(=O)c2ccccc2C1=O	Lassa entry inh inconclusive, CHX counter 51.7, Shiga toxin inh 133.3
O=C(Nc1ccncc1)c1ccc(S(=O)(=O)Nc2ccccc2)cc1	Lassa entry inh inconclusive, MARV entry inh inconclusive, FMDV antiviral inconclusive
CC(C)(C)C(=O)Nc1ccc2c(c1)-c1cc(NC(=O)C(C)(C)C)ccc1C2	HCV inh inconclusive (no result: FMDV antiviral)
Nc1nnc(-c2ccc(F)cc2)s1	none
Oc1ccc(N=Nc2n[nH]c(-c3ccccc3)n2)cc1	Lassa entry inh inconclusive, MARV entry inh inconclusive, CHX counter 32, Shiga toxin inh 89
O=C(CNC(=O)c1ccc(Br)o1)Nc1ccncc1	none (no result: CHX counter, Shiga toxin inh)
CSc1nnc(C(C)c2ncc(C(F)(F)F)cc2Cl)n1C (configuration not stated)	MARV entry inh inconclusive
COc1ccc(OCC(=O)NCC(c2ccc(Cl)cc2)N2CCCCC2)cc1 (configuration not stated)	MARV entry inh inconclusive (no result: CHX counter, Shiga toxin inh, HCV inh)
O=C(Nc1nc2ccc(S(=O)(=O)N3CCCC3)cc2s1)c1ccco1	MARV entry inh inconclusive
COc1ncccc1-c1nnn(-c2ccccc2)n1	CHX counter 43, Shiga toxin inh 55 (no result: Lassa entry inh, MARV entry inh)
Cc1ccc(CN(C)C(=O)c2ccccc2Sc2ccccc2C#N)cc1	HCV inh inconclusive (no result: Lassa entry inh, MARV entry inh)
O=C(Nc1cccc(C(F)(F)F)c1)C(=O)N1CCCCC1	CHX counter 11.2
CC1CC(C)CN(CCCNC(=O)CCNC(=O)Cn2cnc3ccccc3c2=O)C1 (configuration not stated)	none
CCCC(=O)Nc1ccccc1C(=O)OCc1cc(=O)n2nc(C(C)C)sc2n1	none (no result: MARV entry inh, CHX counter, Shiga toxin inh, HCV inh)
Cn1cc(/C=C(\C#N)C(=O)Nc2cccc([N+](=O)[O-])c2)c2ccccc21	none (no result: Lassa entry inh, MARV entry inh)
Cc1ccc(NC(=O)c2ccc(OC(F)F)cc2)cc1S(=O)(=O)N(C)C	MARV entry inh inconclusive, CHX counter 29, FMDV antiviral inconclusive, HCV inh 7.9µM
Cc1nn(-c2ccccc2)c(Cl)c1/C=N\NC(=O)c1cnccn1	none
COc1ccc(S(=O)(=O)N2CCOC23CCN(C(=O)c2ccccc2OC)CC3)cc1	none (no result: CHX counter, Shiga toxin inh)
COc1ccc(/C=C2\C(=O)NC(=S)N2C(=O)c2ccc(F)cc2)cc1	MARV entry inh inconclusive
CCc1cc([N+](=O)[O-])cc(CC)c1N	HCV inh 11µM
Cc1cc(OCC(=O)Nc2c(C(C)C)cccc2C(C)C)no1	none (no result: Lassa entry inh, MARV entry inh, CHX counter, Shiga toxin inh, HCV inh)
Cc1ccc(-c2cc(C(=O)NCCc3ccc(S(N)(=O)=O)cc3)c3ccccc3n2)cc1	CHX counter 17, HCV inh inconclusive (no result: Lassa entry inh, MARV entry inh)
O=C(CN1CCN(S(=O)(=O)c2ccc(Br)cc2)CC1)N/N=C/c1ccc(Cl)c([N+](=O)[O-])c1	Lassa entry inh inconclusive, MARV entry inh 15µM, HCV inh 11µM
CC(=O)c1ccc(N2CCN(C(=O)c3ccccc3SCC(=O)NCc3ccco3)CC2)c(F)c1	MARV entry inh inconclusive, FMDV antiviral inconclusive, HCV inh 13µM (no result: CHX counter, Shiga toxin inh)
COc1cccc(OCc2cc(C(=O)N(C)Cc3nccn3C)no2)c1	CHX counter 52.6, Shiga toxin inh 136.0 (no result: Lassa entry inh, MARV entry inh)
Cc1cccc(-c2ccc(NC(=O)C3CCN(CC4CC4)CC3)cc2)c1	MARV entry inh inconclusive, HCV inh 10µM
CCc1ccccc1NC(=O)CSc1ccsc1[N+](=O)[O-]	FMDV antiviral inconclusive, HCV inh inconclusive
O=C(Oc1ccc(C(=S)N2CCC(O)CC2)cc1)c1ccc(Cl)cc1	CHX counter 36.9
CCOC(=O)/C(=C/c1ccc(N2CCC(c3ccccc3)=N2)cc1)C(C)=O	Lassa entry inh inconclusive, HCV inh inconclusive
Cc1ccc(C(=O)NCc2ccco2)cc1S(=O)(=O)N1CCCCC1	Lassa entry inh inconclusive (no result: FMDV antiviral)
COC(c1ccccc1)c1nnc(CCC(=O)N(C)C(C2CC2)C2CC2)o1 (configuration not stated)	MARV entry inh inconclusive, CHX counter 50, Shiga toxin inh 84
Cc1c(O)c(=O)n(-c2ccccc2)n1C	none (no result: Lassa entry inh, MARV entry inh, CHX counter, Shiga toxin inh)
O=C(CSc1ncn[nH]1)Nc1ccccc1Sc1ccc(Cl)cc1	Lassa entry inh inconclusive, FMDV antiviral 16µM, HCV inh inconclusive
COc1cccc(OC)c1OCCCCN1CCCCC1	none (no result: Lassa entry inh, MARV entry inh)
CC1CCCCC1NC(=O)Cn1cccc1C(=O)c1ccccc1 (configuration not stated)	CHX counter 15
CCOc1ccc(-n2c(=O)c3sccc3n(CC(=O)NCCc3ccc(OC)c(OC)c3)c2=O)cc1	none (no result: Lassa entry inh, MARV entry inh)
O=C(c1cccs1)N1C[C@H](n2cc(-c3ccc(F)cc3)nn2)[C@@H](O)C[C@@H]1c1ccc(Cl)cc1	none (no result: Lassa entry inh, MARV entry inh, CHX counter, Shiga toxin inh, HCV inh)
CC[C@@H](C)[C@H](NC(=O)OC(C)(C)C)c1nnc(S(=O)(=O)Cc2cc(C)ccc2C)o1	Lassa entry inh 10µM, MARV entry inh inconclusive, CHX counter 17.7
Cc1ccc[n+](C(C)C(=O)Nc2ccc(C)c(C)c2)c1 (configuration not stated)	none (no result: Lassa entry inh, MARV entry inh)
CC(C)CN(C(=O)COC(=O)C1=COCCO1)c1c(N)n(Cc2ccccc2)c(=O)[nH]c1=O	none (no result: CHX counter, Shiga toxin inh)
O=C(Nc1ccccc1)c1cnc[nH]1	CHX counter 30, Shiga toxin inh 67
Nc1ccccc1-c1ccn[nH]1	MARV entry inh inconclusive (no result: CHX counter, Shiga toxin inh)
Cc1cc(C=C2C(=O)N(C)C(=S)N(C)C2=O)c(C)n1-c1ccncc1	FMDV antiviral inconclusive (no result: Lassa entry inh, MARV entry inh)
COc1cccc(-c2nccc(NCc3cccs3)n2)c1	none (no result: Lassa entry inh, MARV entry inh, CHX counter, Shiga toxin inh, HCV inh)
Cc1ccccc1C(=O)c1cccn1CC(=O)NCc1ccccc1Cl	CHX counter 22, Shiga toxin inh 50 (no result: Lassa entry inh, MARV entry inh)
O=C1CCCc2nc(N3CCCCC3)sc21	MARV entry inh inconclusive, CHX counter 30.3, Shiga toxin inh 51.4
CCc1ccc(-c2cc(C(=O)NCc3ccccn3)c3ccccc3n2)cc1	Lassa entry inh inconclusive, MARV entry inh inconclusive, CHX counter 64, Shiga toxin inh 92, HCV inh inconclusive
CCCc1ncc(CN2CCCC(C(=O)Nc3ccc(-c4cccc(OC)c4)cc3)C2)cn1 (configuration not stated)	CHX counter 19.7, HCV inh inconclusive (no result: Lassa entry inh, MARV entry inh)
Cc1cc(N2CCN(c3ccccc3Cl)CC2)n2cc(-c3ccccc3)nc2n1	Lassa entry inh inconclusive, MARV entry inh inconclusive, FMDV antiviral inconclusive, HCV inh inconclusive
COc1ccc(NC(=O)c2ccc(NC(=O)CCS(=O)(=O)c3cccs3)cc2)cc1OC	none (no result: CHX counter, Shiga toxin inh, HCV inh)
Cc1sc(NC(=O)c2ccco2)c(C(c2cccnc2)N2CCC(C)CC2)c1C (configuration not stated)	Lassa entry inh 21µM, MARV entry inh inconclusive, FMDV antiviral 18µM, HCV inh 8.9µM
CN1CCN(C2=Cc3ccccc3Sc3cc(F)c(F)cc32)CC1	Lassa entry inh inconclusive, MARV entry inh inconclusive, FMDV antiviral inconclusive, HCV inh 11µM
CC1=NN(C(=O)c2nn(C)cc2Br)C(O)(C(F)(F)F)C1 (configuration not stated)	CHX counter 35.1, Shiga toxin inh 59.5
COc1cccc(CNc2ccc3c(c2)nc(C)n3C)c1OC	CHX counter 33, Shiga toxin inh 61 (no result: Lassa entry inh, MARV entry inh)
CCc1nc(SCc2ccc(F)cc2)n[nH]1	CHX counter 31, Shiga toxin inh 88
C/C(=N\N=C1\NC(=O)CS1)c1cccs1	none (no result: Lassa entry inh, MARV entry inh)
CC(C)OC(=O)c1ccccc1C(=O)c1ccc(N)c([N+](=O)[O-])c1	none
CNC(=O)COC(=O)c1ccccc1C(=O)c1ccc(Cl)c([N+](=O)[O-])c1	CHX counter 33, FMDV antiviral inconclusive, HCV inh inconclusive (no result: Lassa entry inh, MARV entry inh)
O=C(Cn1cccc1C(=O)c1ccccc1)NCc1ccccc1Cl	CHX counter 38, Shiga toxin inh 75
